Among all 210,000 compounds or so, about 730 (0.35%) were called active. Another 1% or so got no clear call; they are omitted. The full list was thinned out, with actives kept by preference. Values without a mark were called inactive. The call rests on the fitted dose curve; in most records, active means well fitted inhibition curve with a large enough effect; inconclusive means small, poorly fitted or top-dose-only effect; inactive means no such curve, though single readings can be large or run the other way.
Potency means the concentration at half of the fitted maximal effect.

A short description of the assay: qHTS Assay for Identifying the Cell-Membrane Permeable IMPase Inhibitors: Potentiation with Lithium.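 Further: IP1 builds up when IMPase is blocked and the TR-FRET signal falls; nearly all actives have a fitted effect of over 50% in size.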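 On activity, negative = IMPase inhibition: plate controls were basal vehicle for no effect and high inhibitor control for full effect.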 As to conditions: CHO-M1 cells, IP1 TR-FRET (IP-One), carbachol + lithium; series mostly up to 59.4 µM; activity, negative = IMPase inhibition: at the top concentration. The gist of the method: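 Concentration–response in CHO-M1 cells, lithium-potentiated; 30 min at 37C. IP1 detected by competitive TR-FRET after 10 min lysis at RT. Hill-fitted AC50.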
(In general: Quantitative high-throughput screening tests each substance at several concentrations.)
As for `CC(C)c1cnc(NC(=O)Cc2ccccc2)s1`, the “activity, negative = IMPase inhibition” value was -1.45%.

Regarding `COc1ccc(-c2nc3c(c4c2C[C@H](c2ccccc2)OC4)CN(C(=O)C2CC2)CC3)c(C)c1`, the “activity, negative = IMPase inhibition” value was 2.22%.

Take `C=C(C(C)=O)C(O)c1ccc([N+](=O)[O-])cc1` (stereo not drawn): the “activity, negative = IMPase inhibition” value was 39.2%.

Take `COc1ccc(/C=C2\NC(=O)[C@@H]3Cc4ccccc4CN3C2=O)cc1`: the “activity, negative = IMPase inhibition” value was 12.7%.

`C=CC1=C2C=C(C3CC3)N(CC(C)C)C=C2C(=O)C(C)(OC(=O)c2ccco2)C1=O` (stereo not drawn): the “activity, negative = IMPase inhibition” value was 7.37%.

As for `O=C1c2cccc3cccc(c23)C(=O)N1CCCCCc1n[nH]c(=S)o1`, the “activity, negative = IMPase inhibition” value is -2.87%.

Regarding `Nc1nc2c(ncn2[C@@H]2O[C@H](COP(=O)(O)OP(=O)(O)OP(=O)(O)O)[C@@H](O)C2O)c(=O)[nH]1` (stereo partly drawn), the “activity, negative = IMPase inhibition” value is -0.194%.

`c1ccc2sc(SCCSc3nc4ccccc4s3)nc2c1`: the “activity, negative = IMPase inhibition” value is -2.64%.

Turning to `Cc1ccc(NC(=O)O[C@@H]2C(=O)c3cc(Br)ccc3O[C@H]2c2ccc3c(c2)OCO3)cc1Br`, the Potency entry is “inactive”.

As to `Cc1ccc(C)c(S(=O)(=O)N2CC(=O)Nc3ccccc32)c1`, the “activity, negative = IMPase inhibition” value was 21.6% [at 38.3 µM].

Take `O=C(COC(=O)c1cccc(Br)c1)Nc1cccc2c1C(=O)c1ccccc1C2=O`: the Potency was 11.2 µM (active).

As for `COc1cccc(CC(=O)N2CCc3nc(COc4ccccc4)c4c(c3C2)CO[C@@H](C)C4)c1`, the “activity, negative = IMPase inhibition” value is 8.35%.

Turning to `COc1ccc(/C(O)=C2\C(=O)C(=O)N(Cc3ccco3)C2c2ccc(OC)cc2OC)cc1` (stereo not drawn), the “activity, negative = IMPase inhibition” value was -20.2% [at 38.3 µM].

In the case of `CCCCCCCC[C@@H](O)/C=C/C=C/C=C\[C@@H](O)CCCC(=O)O`, the “activity, negative = IMPase inhibition” value is 6.73%.

On to `C=C1O[C@@](CO)(n2cnc3c(N)ncnc32)[C@H](O)[C@@H]1O`, for which the Potency entry was “inactive”.

Regarding `COc1cccc(C2/C(=C(/O)c3ccncc3)C(=O)C(=O)N2CCCN(C)C)c1` (stereo not drawn), the “activity, negative = IMPase inhibition” value was 2.53% [at 38.3 µM].

Regarding `CC(C)(C)OC(=O)NCCCCC1=CC2=CC(=O)C(C)(OC(=O)c3cccs3)C(=O)C2=CO1` (stereo not drawn), the “activity, negative = IMPase inhibition” value was 18.1%.

For `COc1cccc(Cn2c(=O)c(-c3ccccc3)nc3cnc(OC)nc32)c1`, the “activity, negative = IMPase inhibition” value is 24.5%.

Consider `COc1ccc(-c2nc3cnc(Oc4ccccc4)nc3n(Cc3cccs3)c2=O)cc1`, for which the Potency is 8.91 µM (active).

With `C=CC1(C)CC(=O)C2(O)C(C)(O1)C(OC(C)=O)C(O)C1C(C)(C)CCC(O)C12C` (stereo not drawn), the Potency result is “inactive”.

`CC(=O)CC(c1ccccc1)C1C(=O)Oc2ccccc2C1=O` (stereo not drawn): the “activity, negative = IMPase inhibition” value was 0.184%.

For the molecule `COC(=O)C1=C(C(=O)OC)[C@@H]2N(C)c3ccccc3[C@@]23C[C@@H](C(=O)OC)N(C(C)=O)C3=N1`, the “activity, negative = IMPase inhibition” value was -5.12%.

On to `CCCC(=O)n1nc(-c2ccccc2)nc1N`, for which the “activity, negative = IMPase inhibition” value was 1.74%.

On to `Cc1ccccc1NC(=O)c1cnn(-c2ccccc2)c1NC(=O)c1ccco1`, for which the “activity, negative = IMPase inhibition” value was -10.3% [at 38.3 µM].

Take `CC(=O)Oc1ccc(NC(=O)CCC2CCCCC2)c(C(=O)O)c1`: the “activity, negative = IMPase inhibition” value is 6.82%.

On to `CCOC(=O)C1=C(C)c2ccccc2OC1(C)C(=O)OCC` (stereo not drawn), for which the “activity, negative = IMPase inhibition” value is -2.23%.

Take `CC(C)(Oc1ccc(C2CC2(Cl)Cl)cc1)C(=O)O` (stereo not drawn): the “activity, negative = IMPase inhibition” value was 8.64%.

Take `CN(c1nc2ccccc2n2c(-c3ccco3)nnc12)S(=O)(=O)c1ccccc1`: the Potency was 7.94 µM (active).

Regarding `CCCCC/C=C\C/C=C\C/C=C\CCCCCCC(N)=O`, the “activity, negative = IMPase inhibition” value is 7.82%.

As for `Cc1sc2ncnc(Sc3nc4ccccc4s3)c2c1C`, the Potency was 14.1 µM (active).

Take `C[C@H]1Cc2c(COc3ccccc3)nc3c(c2CO1)CN(C(=O)Nc1cccc(C#N)c1)CC3`: the “activity, negative = IMPase inhibition” value is -3.57%.

For `CC(=O)Nc1cc2ccc(OC(C)=O)cc2oc1=O`, the Potency is 8.91 µM (active).

Turning to `CC/C=C\C/C=C\C/C=C\C/C=C\C/C=C\C/C=C\CCC(=O)NCCc1ccc(O)c(O)c1`, the “activity, negative = IMPase inhibition” value was 14.2%.

As to `COCc1cc(C)nc(Nc2cc(C)ccc2C)c1C#N`, the “activity, negative = IMPase inhibition” value was 2.06% [at 38.3 µM].

Consider `Cc1csc(-c2coc3cc(O[C@@H]4O[C@H](CO)[C@@H](O)[C@@H](O)[C@H]4O)ccc3c2=O)n1`, for which the “activity, negative = IMPase inhibition” value was 7.9%.

Turning to `O=C1C(=O)N(CCN2CCOCC2)C(c2ccccn2)/C1=C(/O)c1ccc(Cl)cc1` (stereo not drawn), the “activity, negative = IMPase inhibition” value is 7.49%.

Take `N#Cc1c(-c2ccc(Cl)cc2)c2c([nH]c1=S)CCCC2`: the “activity, negative = IMPase inhibition” value is 2.7%.

In the case of `CC(C)(C)OC(=O)NCCCC1=CC2=CC(=O)C(C)(OC(=O)c3ccco3)C(=O)C2=CO1` (stereo not drawn), the “activity, negative = IMPase inhibition” value was 13.9%.

Turning to `NC(=O)COc1ccc2c3c(c(=O)oc2c1)CCCCC3`, the “activity, negative = IMPase inhibition” value was 17.5% [at 38.3 µM].

As for `OC[C@H]1O[C@@H](n2cnc3c(N[C@H]4CC5CCC4C5)ncnc32)[C@H](O)[C@@H]1O` (stereo partly drawn), the “activity, negative = IMPase inhibition” value was -8.88%.

Turning to `O=C(Oc1ccccc1)Oc1ccc2c(c1)oc(=O)c1ccccc12`, the Potency is 10 µM (active).

For `Cc1cccc([C@H]2[C@@H]3C=CC[C@@H](C)[C@@H]3C(=O)N2Cc2ccccc2)c1`, the “activity, negative = IMPase inhibition” value was 6.4%.

`CCN(CC)CCN1C(=O)C(=O)/C(=C(/O)c2ccccc2)C1c1ccccc1F` (stereo not drawn): the “activity, negative = IMPase inhibition” value is 5.01% [at 38.3 µM].

In the case of `Cc1cc(C)c(C#N)c(SCC(=O)Nc2ccccc2)n1`, the “activity, negative = IMPase inhibition” value is -12.8%.

For the molecule `COC(=O)C1=C(C(=O)OC)[C@@H]2N(Cc3ccccc3)c3ccccc3[C@@]23C[C@@H](C(=O)OC)N(S(=O)(=O)c2ccc(C(F)(F)F)cc2)C3=N1`, the “activity, negative = IMPase inhibition” value was 9.75%.

Regarding `COc1ccc(CCCOC(Cn2ccnc2)c2ccc(OC)cc2)cc1` (stereo not drawn), the Potency entry is “inactive”.

Take `O=C1CN(c2nc(-c3ccccc3)c3cc(Br)ccc3n2)c2ccccc2N1`: the Potency is 12.6 µM (active).

For `CC[C@H](C)[C@@H](NC(=O)O[C@@H]1C(=O)c2cc(OC)ccc2O[C@H]1c1cccc(OC)c1)C(=O)OC`, the Potency entry is “inactive”.
